Assay results published in PubChem BioAssay (Tox21).
Records with an inconclusive call do not appear. Entries that show only a call come without a potency. Unmarked numbers belong to inactive results. Calls of active or inactive are those of the source. Calls follow the shape of the dose curve; as a rule, active = well fitted cell-killing curve with a large enough effect in the repeat runs; inconclusive = weak or mixed curves, or effect the other way; inactive = flat fitted curve, though single readings scatter.

Assay: cAMP Responsive Elements (CRE) small molecule antagonists, cell-based qHTS assay: qHTS cell viability counter screen (AID 2060913); also: nearly all actives have a fitted effect of over 40% in size
Conditions: CRE-bla HEK293T viability, CellTiter-Glo luminescence, 5 h; series mostly up to 92.4 µM
Method in brief: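 Cytotoxicity read in the same wells as the CRE-bla HEK293T antagonist assay: after 3 h compound with 0.25 uM NKH477 final and 2 h beta-lactamase substrate, CellTiter-Glo luminescence measured.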
For `CNCCS(=O)(=O)O`, the Potency was “inactive”.
In the case of `CCCCCCCC/C=C\CCCCCCCC(N)=O`, the Potency is reported as “inactive”.
With `COCCCOCCCOC` the Potency was “inactive”.
In the case of `CCCC(=O)c1ccccc1`, the Potency is reported as “inactive”.
In the case of `CCOc1ccc(NS(=O)(=O)c2ccc(N)cc2)nn1`, the Potency is reported as “inactive”.
For `C[C@@H]1C[C@H]2[C@@H]3CCC4=CC(=O)C=C[C@]4(C)[C@@]3(Cl)[C@@H](O)C[C@]2(C)[C@@]1(OC(=O)c1ccco1)C(=O)CCl`, the Potency was “inactive”.
In the case of `CCCCOC(O)CC` (stereo not given), the Potency is reported as “inactive”.
In the case of `Cn1sccc1=O`, the Potency is reported as “inactive”.
In the case of `Nc1ccccc1[N+](=O)[O-]`, the Potency is reported as “inactive”.
With `CC(C)(C)NC(=O)[C@H]1CC[C@H]2[C@@H]3CC[C@H]4NC(=O)C=C[C@]4(C)[C@H]3CC[C@]12C` the Potency was “inactive”.
With `Cc1c(C)c2c(c(C)c1O)CC[C@@](C)(CCC[C@H](C)CCC[C@H](C)CCCC(C)C)O2` the Potency was “inactive”.
For `Oc1cc2c(cc1O)[C@H]1c3ccc(O)c(O)c3OC[C@@]1(O)C2`, the Potency was “inactive”.
For `CN1CCC[C@H]1c1cccnc1`, the Potency was “inactive”.
For `CCC(O)OC(O)CC` (stereo not given), the Potency was “inactive”.
In the case of `CCCC(CC)CCCCCCCN` (stereo not given), the Potency is reported as “inactive”.
For `Cc1cc(CC(=O)O)n(C)c1C(=O)c1ccc(Cl)cc1`, the Potency was “inactive”.
In the case of `CCCCCCCCCCCCCCC(=O)O`, the Potency is reported as “inactive”.
For `O=c1c(O)c(-c2ccc(O)cc2)oc2cc(O)cc(O)c12`, the Potency was “inactive”.
For `Nc1c2c(nc3ccccc13)CCCC2`, the Potency was “inactive”.
For `O=[N+]([O-])c1ccccc1C(F)(F)F`, the Potency was “inactive”.
For `O=C1c2ccccc2Cc2ccccc21`, the Potency was “inactive”.
For `COC(=O)N/N=C/c1c[n+]([O-])c2ccccc2[n+]1[O-]`, the Potency was “inactive”.
With `OC(CN1CCC(Cc2ccc(F)cc2)CC1)c1ccc(Cl)cc1` (stereo not given) the Potency was “inactive”.
In the case of `OCCN1CN(CCO)CN(CCO)C1`, the Potency is reported as “inactive”.
For `CCCC(C)=O`, the Potency was “inactive”.
For `CCCC[N+](C)(CCCC)CCCC`, the Potency was “inactive”.
For `COCCOCCOC`, the Potency was “inactive”.
For `C=CC(C)(CCC=C(C)C)OC(=O)/C=C/c1ccccc1` (stereo not given), the Potency was “inactive”.
For `c1ccc2ncccc2c1`, the Potency was “inactive”.
With `CCCc1c2oc(C(=O)O)cc(=O)c2cc2c(=O)cc(C(=O)O)n(CC)c12` the Potency was “inactive”.
In the case of `CC1=C(C=O)C(C)(C)CC=C1`, the Potency is reported as “inactive”.
For `NNS(=O)(=O)c1ccc(Oc2ccc(S(=O)(=O)NN)cc2)cc1`, the Potency was “inactive”.
In the case of `COC(=O)c1cc(Cl)ccc1OC`, the Potency is reported as “inactive”.
With `Cc1ccc(C)c(O)c1` the Potency was “inactive”.
In the case of `CN(C)C/C=C(/c1ccc(Br)cc1)c1cccnc1`, the Potency is reported as “inactive”.
With `CSc1c(Cl)c(Cl)c(Cl)c(Cl)c1Cl` the Potency was “inactive”.
With `CCC(=O)OCc1ccc(OC)cc1` the Potency was “inactive”.
`NC(N)=NCCC[C@H](N)C(=O)O` gave a viability change, negative = cytotoxic of -0.587% [at 8.39 µM].
With `CC(=O)Oc1cccc2c1C(=O)c1c(OC(C)=O)cc(C(=O)O)cc1C2=O` the Potency was “inactive”.
With `CN1CCN(C(=O)C2CCCCC2)CC1` the Potency was “inactive”.

Assay: cAMP Responsive Elements (CRE) small molecule agonists, cell-based qHTS assay: qHTS cell viability counter screen (AID 2060914);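 also: viability read after 3 h of compound exposure; nearly all actives have a fitted effect of over 50% in size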
Conditions: CRE-bla HEK293T viability, CellTiter-Glo luminescence, 5 h; series mostly up to 92.4 µM
Method in brief: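 CRE-bla HEK293T cells in 10% dialyzed FBS medium were exposed to compounds for 3 h at 37C after 18 h plating. CellTiter-Glo was then added in the same wells, and luminescence was read after 30 min at room temperature.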
In the case of `CNCCS(=O)(=O)O`, the Potency is reported as “inactive”.
In the case of `CCCCCCCC/C=C\CCCCCCCC(N)=O`, the Potency is reported as “inactive”.
For `COCCCOCCCOC`, the Potency was “inactive”.
In the case of `CCCC(=O)c1ccccc1`, the Potency is reported as “inactive”.
In the case of `CCOc1ccc(NS(=O)(=O)c2ccc(N)cc2)nn1`, the Potency is reported as “inactive”.
In the case of `C[C@@H]1C[C@H]2[C@@H]3CCC4=CC(=O)C=C[C@]4(C)[C@@]3(Cl)[C@@H](O)C[C@]2(C)[C@@]1(OC(=O)c1ccco1)C(=O)CCl`, the Potency is reported as “inactive”.
In the case of `CCCCOC(O)CC` (stereo not given), the Potency is reported as “inactive”.
In the case of `Cn1sccc1=O`, the Potency is reported as “inactive”.
For `Nc1ccccc1[N+](=O)[O-]`, the Potency was “inactive”.
For `CC(C)(C)NC(=O)[C@H]1CC[C@H]2[C@@H]3CC[C@H]4NC(=O)C=C[C@]4(C)[C@H]3CC[C@]12C`, the Potency was “inactive”.
For `Cc1c(C)c2c(c(C)c1O)CC[C@@](C)(CCC[C@H](C)CCC[C@H](C)CCCC(C)C)O2`, the Potency was “inactive”.
With `Oc1cc2c(cc1O)[C@H]1c3ccc(O)c(O)c3OC[C@@]1(O)C2` the Potency was “inactive”.
In the case of `CN1CCC[C@H]1c1cccnc1`, the Potency is reported as “inactive”.
With `CCC(O)OC(O)CC` (stereo not given) the Potency was “inactive”.
In the case of `CCCC(CC)CCCCCCCN` (stereo not given), the Potency is reported as “inactive”.
For `Cc1cc(CC(=O)O)n(C)c1C(=O)c1ccc(Cl)cc1`, the Potency was “inactive”.
In the case of `CCCCCCCCCCCCCCC(=O)O`, the Potency is reported as “inactive”.
For `O=c1c(O)c(-c2ccc(O)cc2)oc2cc(O)cc(O)c12`, the Potency was “inactive”.
With `Nc1c2c(nc3ccccc13)CCCC2` the Potency was “inactive”.
With `O=[N+]([O-])c1ccccc1C(F)(F)F` the Potency was “inactive”.
With `O=C1c2ccccc2Cc2ccccc21` the Potency was “inactive”.
In the case of `COC(=O)N/N=C/c1c[n+]([O-])c2ccccc2[n+]1[O-]`, the Potency is reported as “inactive”.
For `OC(CN1CCC(Cc2ccc(F)cc2)CC1)c1ccc(Cl)cc1` (stereo not given), the Potency was “inactive”.
In the case of `OCCN1CN(CCO)CN(CCO)C1`, the Potency is reported as “inactive”.
With `CCCC(C)=O` the Potency was “inactive”.
With `CCCC[N+](C)(CCCC)CCCC` the Potency was “inactive”.
For `COCCOCCOC`, the Potency was “inactive”.
For `C=CC(C)(CCC=C(C)C)OC(=O)/C=C/c1ccccc1` (stereo not given), the Potency was “inactive”.
In the case of `c1ccc2ncccc2c1`, the Potency is reported as “inactive”.
In the case of `CCCc1c2oc(C(=O)O)cc(=O)c2cc2c(=O)cc(C(=O)O)n(CC)c12`, the Potency is reported as “inactive”.
For `CC1=C(C=O)C(C)(C)CC=C1`, the Potency was “inactive”.
With `NNS(=O)(=O)c1ccc(Oc2ccc(S(=O)(=O)NN)cc2)cc1` the Potency was “inactive”.
In the case of `COC(=O)c1cc(Cl)ccc1OC`, the Potency is reported as “inactive”.
With `Cc1ccc(C)c(O)c1` the Potency was “inactive”.
For `CN(C)C/C=C(/c1ccc(Br)cc1)c1cccnc1`, the Potency was “inactive”.
For `CSc1c(Cl)c(Cl)c(Cl)c(Cl)c1Cl`, the Potency was “inactive”.
For `CCC(=O)OCc1ccc(OC)cc1`, the Potency was “inactive”.
Compound `NC(N)=NCCC[C@H](N)C(=O)O` has an activity change, negative = cytotoxicity of -0.412% [at 8.39 µM].
In the case of `CC(=O)Oc1cccc2c1C(=O)c1c(OC(C)=O)cc(C(=O)O)cc1C2=O`, the Potency is reported as “inactive”.
For `CN1CCN(C(=O)C2CCCCC2)CC1`, the Potency was “inactive”.
